Each structure is given as a SMILES string. Among all 340,000 compounds or so, about 1,000 (0.29%) were called active. Not all results are given here. Measured potencies and affinities stand elsewhere. A number with no mark means an inactive call. Cut-off read from the data, not from the text of the source: inconclusive = inhibition above about 27% without an active follow-up result; inactive = below that.

The nature of this assay: H1N1 influenza NS1A inhibitors, functional cell based assay (AID 504329). The settings on record: percent inhibition, at 12.5 µM, stronger effect = higher value.
In general, inhibition refers to the change of the read-out against control, counted positive when it falls. For `COc1ccccc1C(=O)NCC(=O)OCC(=O)c1ccc2c(c1)-c1ccccc1C2`, the inhibition is 2.5%. On to `CSc1ccccc1OCc1cc(C(=O)N2CCN(c3ncccn3)CC2)no1`, for which the inhibition is -3.62%.

In the case of `O=C(c1ccccc1F)N1CCCc2ccccc21`, the inhibition is -3.09%.

In the case of `CCOC(=O)CN(C(=O)CNC(=O)c1cccs1)C(C(=O)NC1CCCC1)c1ccncc1` (configuration not stated), the inhibition is -5%. On to `CCC(C(=O)N/N=C/c1cccnc1)c1ccccc1` (configuration not stated), for which the inhibition was -5.44%.

Turning to `Cc1cc(C(=O)NC2CCCN(Cc3ccccc3F)C2)n[nH]1` (configuration not stated), the inhibition was -3.85%. For the compound `C=CCNC(=S)Nc1ccccc1-c1nnc2n1CCCCC2`, the inhibition is 9.65%. As for `COC(=O)c1cc(C(=O)OCC(=O)NC2CCCCCCC2)cc([N+](=O)[O-])c1`, the inhibition is -0.07%.

As to `Cc1ccc(CNC(=O)COc2ccc(C)nc2[N+](=O)[O-])cc1`, the inhibition is -5.51%.

For the compound `CCCCC(=O)Nc1c2c(nn1-c1ccc(C)cc1)CS(=O)(=O)C2`, the inhibition was -7.59%. In the case of `COC(=O)c1c(C)cc(C)c2c1CC(C)(C)C2=O`, the inhibition is 5.46%. For `O=C(Nc1ccccc1)c1ccc(F)c(S(=O)(=O)N2CCOCC2)c1` the value was 5.59%; for `COc1ccc(C(=O)Nc2nc(-c3ccccn3)cs2)cc1S(=O)(=O)N1CCOCC1`, -8.69%.

As for `Cc1ccc(S(=O)(=O)N2CCOCC2)cc1C(=O)Nc1nc(-c2ccccn2)cs1`, the inhibition was 7.65%. With `O=C(Nc1nccs1)c1ccc(F)c(S(=O)(=O)N2CCOCC2)c1`, the inhibition was -4.84%. For `Cc1ccc(C(=O)Nc2ccccn2)cc1S(=O)(=O)N1CCOCC1` the value was -1.96%. `Cc1ccc(S(=O)(=O)N2CCOCC2)cc1C(=O)Nc1nc(-c2cccnc2)cs1`: the inhibition was -7.87%. With `CCC(NC(=O)COc1cc2c(c3oc(=O)c(C)c(C)c13)CCC(C)(C)O2)C(=O)O` (configuration not stated), the inhibition was -8.88%.

As to `CC(C)CCN1CC(=O)N2Cc3[nH]c4ccccc4c3C[C@H]2C1=O`, the inhibition is 19.7%. As for `Cc1c(CNC2CCCC(C)C2C)c(C(=O)O)c(C)n1Cc1ccccc1` (configuration not stated), the inhibition is -12.9%. For the compound `CC(C)NC(=O)NC(=O)COC(=O)c1cc(S(=O)(=O)N2CCCCC2)ccc1N1CCOCC1`, the inhibition was -4.42%. Consider `Cc1ccc(S(=O)(=O)N2CCCC2C(=O)OCc2ccccc2)cc1` (configuration not stated), for which the inhibition was 1.42%. For `Cc1ccc2ccc(C(Nc3cccc(C(F)(F)F)c3)c3cccnc3)c(O)c2n1` (configuration not stated) the value was 11.9%; for `COc1ccccc1NC(c1cccnc1)c1ccc2cccnc2c1O` (configuration not stated), 17.3%.

On to `COc1ccc(C(Nc2cc(C)ccn2)c2ccc3ccc(C)nc3c2O)cc1` (configuration not stated), for which the inhibition was 7.32%. In the case of `Cc1ccnc(NC(c2ccccc2)c2ccc3cccnc3c2O)c1` (configuration not stated), the inhibition is 7.45%.

Consider `Cc1ccc2ccc(C(Nc3ccccn3)c3ccccc3)c(O)c2n1` (configuration not stated), for which the inhibition was 32.6%. The result for `Cc1cc(NC(c2ccc(Cl)cc2)c2ccc3cccnc3c2O)no1` (configuration not stated) reads -17.5%; that for `Oc1ccccc1C(Nc1nccs1)c1ccc2cccnc2c1O` (configuration not stated), 21.5%. Take `Oc1c(C(Nc2cccc(C(F)(F)F)c2)c2cccnc2)ccc2cccnc12` (configuration not stated): the inhibition is -1.29%. In the case of `CC(C)CNC(=O)COc1cccc(C(=O)NCc2ccccc2)c1`, the inhibition was -16.8%. As for `O=C(CN1C(=O)c2cccc3cccc1c23)NCc1cccnc1`, the inhibition was -7.77%. On to `Cc1cc(S(=O)(=O)Nc2ccc(N3CCOCC3)cc2)ccc1Br`, for which the inhibition is 9.89%.

Turning to `Cc1ccc(-n2nc3c(=O)n(CCCC(=O)NCc4cccc(F)c4)nc(C)c3c2C)cc1`, the inhibition is 4.12%.

For the compound `Cc1c2cnn(CC(=O)NCCN3CCOCC3)c(=O)c2c(C)n1Cc1ccccc1`, the inhibition is 7.12%.

In the case of `Cc1ccc(Nc2nc(N)nc(CSc3nnnn3-c3ccccc3)n2)cc1`, the inhibition was -1.1%. For `COc1cccc(CN(C)C(=O)c2ccc(NS(=O)(=O)c3ccc4[nH]c(=O)[nH]c4c3)cc2)c1OC` the value was -3.23%; for `CC(C(=O)Nc1cccc(S(=O)(=O)N2CCOCC2)c1)N1CCN(C/C=C/c2ccccc2)CC1` (configuration not stated), -4.15%; for `CCOC(=O)Cc1csc(NS(=O)(=O)c2ccc(NC(C)=O)cc2)n1`, -2.56%. As for `Cc1ccc(S(=O)(=O)/N=C2\C=C(Nc3cccc(C(=O)O)c3)C(=O)c3ccccc32)c(C)c1`, the inhibition was 25.4%. The result for `O=C(O)c1ccc(NC2=C/C(=N/S(=O)(=O)c3ccccc3)c3ccccc3C2=O)cc1` reads 15.2%; that for `CCc1ccc(S(=O)(=O)/N=C2\C=C(Nc3cccc(C(=O)O)c3)C(=O)c3ccccc32)cc1`, 24.6%; that for `Cc1cc(C)c(S(=O)(=O)/N=C2\C=C(NS(=O)(=O)c3ccccc3)C(=O)c3ccccc32)c(C)c1`, 0.45%. As for `O=C(COC(=O)c1c(F)cccc1F)Nc1ccc(N2CCCCC2)cc1`, the inhibition was -4.21%. On to `CCOc1ccc(-n2c(SCc3cc(=O)oc4cc(C)c(C(C)C)cc34)nnc2-c2cccnc2)cc1`, for which the inhibition is 2.59%. With `COc1ccc(C2CC3(CC(C)(C)NC(SC)=N3)Oc3cc(O)cc(C)c32)cc1` (configuration not stated), the inhibition is 2.74%. `CCCN1CCC(NC(=O)C2CCCCC2C(=O)O)CC1` (configuration not stated): the inhibition is -9.23%. Regarding `CC(c1ccon1)N(C)C(=O)c1ccc(OC2CCN(C(=O)C3CC3)CC2)cc1` (configuration not stated), the inhibition was 1.15%. The result for `CC(=O)c1ccc(N=c2scc(C)n2C(C)C)cc1` reads 2.71%; that for `Clc1ccc(/C=N/N2CCCCC2)cc1`, 10.3%.

With `CCN(CC)c1ccc(C=NN2CCCCCC2)cc1`, the inhibition was 1.15%.

Take `COc1ccc(CNCC2COc3ccccc3O2)cc1` (configuration not stated): the inhibition was -2.36%. For the compound `O=C(CC1C[C@H](C(=O)N2CCCCC2)[C@@]2(CCc3ccccc3)c3[nH]c4ccccc4c3CCN2C1=O)NCCCn1ccnc1` (some centres not stated), the inhibition is -10.1%. For the compound `COCCN1C(=O)/C(=C2/C(=O)N(CC(=O)Nc3ccccc3Cl)c3ccccc32)SC1=S`, the inhibition is 1.06%. With `CN1C(=O)/C(=C2/C=Cc3ccccc3N2CCCS(=O)(=O)O)SC1=S`, the inhibition is 8.55%. Consider `CCN1/C(=C2\OC(=S)N(C)C2=O)C=Cc2ccccc21`, for which the inhibition is 4.12%.

Regarding `CCN1C(=O)/C(=C2\SC(=S)N(NC(=O)c3ccccc3O)C2=O)c2ccccc21`, the inhibition was -6.27%. As for `CCN1C(=C2C(=O)c3ccccc3C2=O)C=Cc2ccccc21`, the inhibition is -0.12%. Turning to `CCCN1/C(=C2/SC(=S)N(CC)C2=O)C=Cc2ccccc21`, the inhibition was -4.1%. In the case of `CCN1/C(=C2/SC(=S)N(C)C2=O)C=Cc2cc(C)ccc21`, the inhibition was 9.87%. As to `CCN1C(=O)/C(=C2\C=Cc3ccccc3N2CC)OC1=S`, the inhibition was 20.4%. For the compound `CC(SCc1ccccc1)C(=O)Nc1ccccc1F` (configuration not stated), the inhibition was 4.17%. In the case of `N#Cc1c(Sc2ncc(C(F)(F)F)cc2Cl)nsc1C/C=N\OCc1ccccc1Br`, the inhibition was -7.95%. For `Cn1nc(C(C)(C)C)cc1C(=O)NNC(=O)c1ccc(C(F)(F)F)cc1` the value was -21.4%; for `O=C(NNc1cccc(Cl)n1)c1ccccc1CC[N+](=O)[O-]`, -1.98%. `CCn1nc(NS(=O)(=O)c2ccc([N+](=O)[O-])cc2)c2cc3ccccc3nc21`: the inhibition is 4.22%. For `CCC(C)(C)C1CCC2(CC1)NC(=O)N(CC(=O)N(C)Cc1ccc3c(c1)OCCO3)C2=O` (configuration not stated), the inhibition is -14.3%.

Take `CCN1C(=O)/C(=c2\o/c(=C3\C=Cc4ccccc4N3CC)c(=O)n2CC)SC1=S`: the inhibition is 19.6%. As to `CCN1/C(=C2\C(=O)N(C)C(=S)N2C)C=Cc2ccccc21`, the inhibition was 6.98%.

On to `O=C(NCCO)Nc1ccc(Cl)cc1`, for which the inhibition was 0.44%. For `Cc1ccc(S(=O)(=O)CCC(=O)Nc2nccs2)cc1`, the inhibition is 6.51%. For the compound `O=C(Cc1c[nH]c2ccccc12)NNCc1ccc(N(CCCl)CCCl)cc1`, the inhibition is 14.4%. On to `O=C(O)c1ccc(N=Nc2c(O)[nH]c3ccccc23)cc1`, for which the inhibition was -7.55%. For the compound `Oc1[nH]c2ccccc2c1N=Nc1ccc(F)cc1`, the inhibition was -3.37%.

Regarding `O=C(Cc1ccc(Cl)c(Cl)c1)N1CCOCC1`, the inhibition was -9.69%. With `O=C(N/N=C\c1cc2c(cc1[N+](=O)[O-])OCO2)c1cccs1`, the inhibition is -1.36%. As for `O=C(N/N=C/c1ccccc1[N+](=O)[O-])c1cccs1`, the inhibition was -0.41%. As to `Cc1cc(C(=O)N/N=C/c2cc(Cl)cc([N+](=O)[O-])c2O)n[nH]1`, the inhibition was -7.04%. Turning to `O=C(N/N=C/c1cccc([N+](=O)[O-])c1O)C(O)(c1ccccc1)c1ccccc1`, the inhibition is -8.83%. As to `Cc1cc([N+](=O)[O-])cc(/C=N\NC(=O)C2COc3ccccc3O2)c1O` (configuration not stated), the inhibition was 19.3%. Regarding `Cc1ccc(C(=O)N/N=C\c2ccccc2[N+](=O)[O-])cn1`, the inhibition is 4.04%. Take `CCNC(=S)N(Cc1ccc2c(c1)OCO2)C1CC(=O)N(c2ccc(OC)cc2)C1=O` (configuration not stated): the inhibition was -4.24%. For `O=C(NCCN1CCOCC1)C(=O)NCc1ccco1` the value was -2.57%; for `CC1CCC(NC(=O)CSc2nncs2)CC1` (configuration not stated), 1.05%; for `Cc1cc2nc(-c3ccc(SCC(=O)Nc4ccc(S(=O)(=O)NC5CC5)cc4)nc3)[nH]c2cc1C`, -2.72%. On to `C=CCOc1ccccc1/C=C/C(=O)O`, for which the inhibition was 1.54%. For `CC(=O)c1ccc(N(C)C)c2c(N(C)C)cccc12`, the inhibition was -6.19%. As to `CN(C)c1cccc2c(/C=N/O)ccc(N(C)C)c12`, the inhibition was 5.22%. For `Cc1ccc(-n2nc(C)c3c2OC(N)=C(C#N)C3c2ccco2)cc1` (configuration not stated) the value was 15.8%; for `Cc1ccc(-n2nc(C)c3c2OC(N)=C(C#N)C3c2ccncc2)cc1` (configuration not stated), -2%. `Cc1nn(-c2ccccc2)c2c1C(c1cccs1)C(C#N)=C(N)O2` (configuration not stated): the inhibition is 11.8%. For `Cc1nn(-c2ccccc2)c2c1C(c1ccccc1)C(C#N)=C(N)O2` (configuration not stated), the inhibition is -4.13%.

(Values after PubChem BioAssay AID504329 (Southern Research Specialized Biocontainment Screening …, 2011).)
